# High-throughput results deposited in PubChem by National Center for Advancing Translational Sciences (NCATS).
# In the library only some 15% were active in any assay of this set; here they are far more common.
# Pf growth 48h = P. falciparum growth inhibition at 48 hours (one generation). P. falciparum luciferase growth in erythrocytes, 48 h. Potency, µM (titrated, usually from 28.7 µM), without a hit: at the highest dose activity change, negative = inhibition, actives largely listed as inhibitors. hit rate 5.9% among 310,000. AID 504832; note: potency is the fitted concentration of half-maximal effect; % is set by controls: 0 for no effect and ±100 for the full control effect
#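 Luciferase-expressing P. falciparum in infected erythrocytes (2% hematocrit, 0.1% parasitemia final) in RPMI 1640/0.5% Albumax were exposed to compound for 48 hours at 37 C, 5% CO2; growth read as luminescence.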
# Pf growth 96h = P. falciparum growth inhibition at 96 hour, primary screen for plastid delayed-death inhibitors; P. falciparum luciferase reporter growth, 96 h; hit rate 6.9% among 320,000; Potency, µM (titrated, usually from 28.7 µM), without a hit: at the top dose activity change, negative = inhibition, usual class: inhibitors; note: potency is the fitted concentration of half-maximal effect; % is set by controls: 0 for no effect and ±100 for the full control effect
#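 Luminescence readout: decreased luciferase signal marks inhibited growth of reporter-expressing P. falciparum in infected red cells (2% hematocrit, 0.05% parasitemia final), exposed to compound two generations (96 h, 37 C, 5% CO2).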
# HCMV inh = inhibitors of human cytomegalovirus; HFF cells, HCMV-luciferase reporter, 72 h; active compounds read low; hit rate 4.5% among 410,000; activity change, negative = inhibition, % at 57.5 µM; in the data active = activity change below about -60%; inconclusive = no clear call, values can overlap the other calls; inactive = above about -39%; note: % is set by controls: 0 for no effect and ±100 for the full control effect
#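 Two-dose cell screen: HFF monolayers treated with compounds and infected with luciferase-expressing HCMV at 1 PFU/cell, 72 h at 37C, then lysed for luciferase measurement.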
# SARS PLpro yeast = inhibitors of SARS-CoV papain-like protease in yeast. S. cerevisiae expressing SARS-CoV PLpro, growth rescue. Potency, µM (highest dose often 32.9 µM), for the others: at the top dose activity, positive = growth rescue, hits mostly activators. hit rate 0.19% among 330,000. AID 485353; calls by dose curve; note: potency is the fitted concentration of half-maximal effect; 0% is about no effect; nearly all actives have a fitted effect of over 55% in size
# Sm TGR block = S. mansoni TGR enzyme inhibition; Q962Y6; purified TGR, DTNB reduction, TNB absorbance 405 nm; Potency, µM (top dose mostly 114 µM), inactives show at the top dose activity change, negative = inhibition, actives largely listed as inhibitors; hit rate 3% among 360,000; AID 485364; note: potency is the fitted concentration of half-maximal effect; % is set by controls: 0 for no effect and ±100 for the full control effect; nearly all actives have a fitted effect of over 60% in size
#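 TGR 20 nM + NADPH 100 uM (dispensed conc.), cpd preinc 15 min RT; start with NADPH (500 uM addition) then DTNB (15 mM addition). Kinetic TNB absorbance, 405 nm filter. Four-parameter Hill fit across titration.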
# HCV inh = HCV inhibition. Huh7.5.1 HCVcc-Cre infection, luciferase reporter, 44 h. Potency, µM (top dose mostly 41.8 µM), for the others: at the highest dose activity change, negative = inhibition, hits mostly inhibitors. hit rate 3.4% among 340,000. AID 651820; note: potency is the fitted concentration of half-maximal effect; % is set by controls: 0 for no effect and ±100 for the full control effect
#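 After 44 h co-culture of compound, cells and HCVcc-Cre (~0.5 moi), substrate is added for 15 min at room temperature and luciferase measured over 15 sec. Cells were seeded at 1,000/well and pre-cultured 4 h.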
# * marks the source's active call; other numbers are inactive results; ? = inconclusive; · = not tested or not shown; [ ] = dose if it differs, or a comment. Unless noted, calls come from the whole dose curve; as a rule, active = well fitted curve in the direction sought with a large enough effect; inconclusive = small, poorly fitted or top-dose-only effect, or another doubt; inactive = no such curve, though single readings can be large; an effect the other way counts as inactive or inconclusive.
SMILES,Pf growth 48h,Pf growth 96h,HCMV inh,SARS PLpro yeast,Sm TGR block,HCV inh
CC1CCc2c(C(=O)NCC3CCCO3)csc2C1 (stereo not given),40.3%,-0.9%,10.2,-6.5%,-10.4%,0.3%
COc1cccc(C(=O)Oc2cc3c4c(c2)C(C)=CC(C)(C)N4C(=O)C3=O)c1,?,?,-77.1*,-27.1%,3.1%,?
O=C(CN1C(=O)C2CC=CCC2C1=O)Nc1ccc(F)cc1F (stereo not given),-9.9%,5.4%,1.1,3.5%,-2.7%,7.3%
Cc1ccc(NCCC(=O)c2ccc(Cl)cc2)cc1,42.5%,4.3%,-30.7,-0.5%,6.31µM*,-20.7%
O=C(NC(N1CCOCC1)C(Cl)(Cl)Cl)c1ccccc1Cl (stereo not given),229.4%,36.8%,0.9,0.4%,20µM*,16.7%
C/C(=N\NC(=O)c1ccc(OC2CCCC2)cc1)c1ccc(O)cc1,?,13.1µM*,-11.8,?,4.1%,-28.5%
CCc1ccc(NCc2cc3ccc(OC)cc3n(CC(=O)Nc3ccc(F)cc3F)c2=O)cc1,·,·,-19.9,·,-2.1%,·
COc1ccc(-c2c(S(=O)(=O)c3ccccc3)cnn2-c2ccccc2)cc1,?,6.57µM*,?,-3.6%,11.0%,-18.7%
CN1CCCN(c2cc(-c3ccc4ccccc4c3)nc3ccnn23)CC1,·,·,-90.6*,·,·,·
O=C(NCCOc1ccccc1)c1cccc2c1C(=O)c1ccc(Cl)cc1S2(=O)=O,21.2%,-2.1%,-10.2,2.0%,-12.9%,10µM*
COc1ccccc1-c1cnc2c(c1)C(=O)N([C@@H](C)CO)C[C@@H](C)[C@H](CN(C)C(=O)c1cccnc1)O2,·,·,3.4,·,·,·
CCOC(=O)C(/C(N)=N/C(=O)Nc1ccccc1)=C(\C)O,-5.1%,9.28µM*,3.1,-3.1%,-6.9%,21.0%
O=C(Nc1nc2ccc(F)cc2s1)C1CCN(S(=O)(=O)c2cc([N+](=O)[O-])ccc2Cl)CC1,?,?,-5.7,0.3%,?,31.6µM*
CCN1CCN(CCNC(=O)c2ccc3nc(-c4cccc(C)c4)c(-c4cccc(C)c4)nc3c2)CC1,?,?,-108.8*,0.1%,-11.6%,?
O=C(c1ccc(-c2ccccc2)cc1)c1ccccc1C(=O)N1CCOCC1,19.8%,·,3.8,-9.1%,-31.3%,-4.7%
COc1ccc(N2C(=O)CC(N(C)CCc3ccc(OC)c(OC)c3)C2=O)cc1 (stereo not given),9.28µM*,9.1%,0.2,-1.8%,-1.0%,5.3%
CCN(CC)S(=O)(=O)c1ccc(NC(=O)c2ccc(CN3CCOCC3)cc2)cc1,6.57µM*,-14.5%,-95.0*,22.0%,-0.8%,?
O=C(C1CCCN(S(=O)(=O)c2ccc(Br)s2)C1)N1CCCCCC1 (stereo not given),?,22.8%,-16.8,·,-15.7%,?
CCC(CO)Oc1cc(NCc2ccc(Cl)cc2)c2ncn(C(C)C)c2c1 (stereo not given),·,·,-17.6,-0.8%,·,2.24µM*
O=C(NCc1ccccc1Cl)C1CCN(C(=O)c2ccco2)CC1,6.5%,?,·,0.6%,18.2%,18.6%
COc1ccc(C(=O)N/N=C/c2ccc(N3CCOCC3)o2)cc1OC,3.5%,-1.1%,-38.9,6.6%,7.94µM*,11.2%
COc1ccc(CNC(=O)C2CCC(CNc3nc(=S)[nH]c4ccccc34)CC2)cc1 (stereo not given),0.0%,2.6%,·,1.0%,6.5%,·
COc1cccc(-n2c(=O)c3sccc3n(Cc3cc(=O)n4cc(Cl)ccc4n3)c2=O)c1,·,·,-11.8,·,-1.4%,·
COc1cc(/C=N/NC(=O)CCOc2ccccc2C)cc(Br)c1O,4.0%,?,-30.6,5.0%,-17.0%,-27.2%
C[N+](C)(C)CCCN(Cc1ccc2c(c1)OCO2)C(=O)NC1CCCCC1,?,?,21.9,0.4%,18.5%,3.16µM*
SMILES,Pf growth 48h,Pf growth 96h,HCMV inh,SARS PLpro yeast,Sm TGR block,HCV inh
Cc1ccc(-c2c3c(=O)n(C)c(=O)n(C)c3cn2Cc2ccccc2)cc1,·,?,-5.2,0.4%,44.7µM*,3.9%
Cc1ccc(NS(=O)(=O)c2ccc(-n3cccn3)cc2)cc1C,?,?,-92.9*,3.2%,-5.7%,?
CCCN(C1CCS(=O)(=O)C1)S(=O)(=O)c1ccc(F)cc1 (stereo not given),-18.9%,17.9%,-22.5,·,-6.2%,9.9%
CC(=O)NCCC(=O)NCC1(N(C)Cc2ccccc2)Cc2ccccc2C1,-3.8%,7.6%,34.4,-1.1%,-3.8%,15.2%
COc1ccc(N/C=C2\CCc3ccccc3C2=O)cc1,34.7%,13.7%,-18.2,-4.2%,39.8µM*,-25.3%
Cc1ccc(/C=N/NC(=O)C(O)c2ccccc2)o1 (stereo not given),-2.5%,24.9%,8.8,-0.7%,-17.9%,19.1%
COc1ccc(CNC(=O)CNS(=O)(=O)c2ccc(Cl)cc2)cc1,-11.3%,3.2%,4.0,16.1%,-16.5%,14.6%
CCN(CC)CCCN(Cc1cc2cc3c(cc2[nH]c1=O)OCCO3)C(=O)Nc1ccccc1,10.4µM*,·,27.8,-9.5%,-1.1%,-21.2%
COCC(=O)N1CCC(n2nccc2NC(=O)c2ccccc2OC)CC1,?,-17.3%,6.2,4.7%,0.2%,-1.0%
CCOC(=O)N1CCc2c(sc3c2c(=O)n(Cc2ccccc2)c(=O)n3Cc2ccccc2F)C1,2.62µM*,?,12.0,-5.4%,-3.3%,6.5%[8.37 µM]
COc1ccccc1N1CCN(Cc2cc(C)c(C)cc2O)CC1,·,0.329µM*,-19.7,-3.9%,-0.6%,?
O=C(CCSC1=NCCCN1)c1ccc(F)cc1,·,·,-7.9,·,·,-21.0%
CC(C)(C)N(Cc1ccc2c(c1)OCO2)C(=O)/C=C\S(=O)c1ccccc1 (stereo not given),·,·,-29.0,·,·,11.2µM*
COc1ccc(Nc2cc(C)nc3ccc(C)cc23)cc1,·,·,-32.9,·,·,·
CCOc1ccc(N(CC(=O)NCc2ccc(Cl)cc2)S(=O)(=O)c2c(C)noc2C)cc1,-26.4%,-3.2%,16.9,-2.8%,-10.6%,10.5%
COC(=O)c1nccnc1N,·,·,13.0,·,·,22.5%
COc1cc2c(=O)c(S(=O)(=O)c3ccc(C)cc3)cn(Cc3cccc(C)c3)c2cc1OC,·,·,-1.1,·,2.2%,·
Cc1cc(C)c(C#N)c(N2CCOCC2)n1,15.3%,?,-6.8,-3.4%,?,8.4%
Nc1ccccc1C(=O)NC12CC3CC(CC(C3)C1)C2,3.6%,?,49.7,1.4%,3.4%,-3.4%
